Data reported in PubChem BioAssay AID1159580 (chemical genetic matrix, 2015).
Where “and” joins values, the source holds several entries; their conditions need not be identical. Equal entries are not always repeated. Among all 5,500 compounds or so, about 2,000 (36%) were called active. Not shown: some 18% with an inconclusive outcome. Cut-off read from the data, not from the text of the source: active = normalized growth mostly below about 0.91 (no sharp cut-off); inconclusive = no clear call, values can overlap the other calls; inactive = mostly above about 0.92. The list shows a part of the results.

Assay: chemical genetic growth profiling, strain panel (AID 1159580);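 note: tested at 20 µM; growth read once vehicle control cultures reached saturation at 30 °C; 1 = growth at the plate median or of vehicle wells; lower values mean less growth of the strain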
Settings: S. cerevisiae deletion strains, growth OD

Measured: normalized growth

CC1(C)O[C@H]2[C@H](O)C[C@](O)(C(N)=O)C[C@H]2O1
inactive: locus YAL013W, strain DEP1, stronger effect = lower value 1.01 | locus YAL021C, strain ccr4, stronger effect = lower value 0.996 | locus YAL026C, strain drs2, stronger effect = lower value 1.04 | locus YAL030W, strain snc1, stronger effect = lower value 1.01 | locus YBL061C, strain skt5, stronger effect = lower value 1.01 | locus YBR009C, strain hhf1, stronger effect = lower value 1.02 | locus YBR021W, strain FUR4, stronger effect = lower value 1.02 | locus YBR023C, strain chs3, stronger effect = lower value 1.02 | locus YBR171W, strain sec66, stronger effect = lower value 1.03 | locus YBR229C, strain ROT2, stronger effect = lower value 1.03 | locus YBR231C, strain swc5, stronger effect = lower value 1.01 | locus YBR279W, strain paf1, stronger effect = lower value 1.01 | locus YCL011C, strain gbp2, stronger effect = lower value 1.01 | locus YCL016C, strain dcc1, stronger effect = lower value 1.01 | locus YCL029C, strain bik1, stronger effect = lower value 1.04 | locus YCL061C, strain MRC1, stronger effect = lower value 1.01 | locus YCL069W, strain vba3, stronger effect = lower value 1.02 | locus YCR088W, strain abp1, stronger effect = lower value 1.01 | locus YDL005C, strain med2, stronger effect = lower value 1.01 | locus YDL035C, strain GPR1, stronger effect = lower value 1.05 | locus YDL040C, strain nat1, stronger effect = lower value 1.01 | locus YDL074C, strain BRE1, stronger effect = lower value 1.12 | locus YDL101C, strain DUN1, stronger effect = lower value 1.03 | locus YDL185W, strain tfp1, stronger effect = lower value 1.02 | locus YDL192W, strain arf1, stronger effect = lower value 1.05 | locus YDR001C, strain nth1, stronger effect = lower value 1.01 | locus YDR069C, strain doa4, stronger effect = lower value 1.01 | locus YDR101C, strain arx1, stronger effect = lower value 1.01 | locus YDR137W, strain rgp1, stronger effect = lower value 1.04 | locus YDR159W, strain sac3, stronger effect = lower value 1.06 | locus YDR162C, strain NBP2, stronger effect = lower value 1.04 | locus YDR195W, strain ref2 1.01 | locus YDR297W, strain sur2, stronger effect = lower value 1.01 | locus YDR318W, strain mcm21, stronger effect = lower value 1.04 | locus YDR334W, strain swr1, stronger effect = lower value 1.03 | locus YDR335W, strain msn5, stronger effect = lower value 1.02 | locus YDR388W, stronger effect = lower value 1.01 | locus YDR392W, strain spt3, stronger effect = lower value 0.959 | locus YDR502C, strain sam2, stronger effect = lower value 1.03 | locus YEL003W, strain gim4, stronger effect = lower value 1.02 | locus YEL037C, strain rad23, stronger effect = lower value 1.02 | locus YEL061C, strain CIN8 (second series), stronger effect = lower value 1.02 | locus YER015W, strain faa2, stronger effect = lower value 1.02 | locus YER016W, strain bim1, stronger effect = lower value 1.01 | locus YER110C, stronger effect = lower value 1.03 | locus YER111C, strain swi4, stronger effect = lower value 0.996 | locus YER155C, strain BEM2 (second series), stronger effect = lower value 1.03 | locus YER155C, strain BEM2, stronger effect = lower value 0.997 | locus YER167W, strain BCK2, stronger effect = lower value 1.02 | locus YFR010W, strain ubp6, stronger effect = lower value 1.04 | locus YGL078C, strain dbp3, stronger effect = lower value 1.04 | locus YGL086W, strain mad1, stronger effect = lower value 1.01 | locus YGL167C, strain pmr1, stronger effect = lower value 1.02 | locus YGL173C, strain kem1, stronger effect = lower value 1.03 | locus YGL227W, strain vid30, stronger effect = lower value 1.01 | locus YGL240W, strain doc1, stronger effect = lower value 1.01 | locus YGL248W, strain PDE1, stronger effect = lower value 1.05 | locus YGL253W, strain hxk2, stronger effect = lower value 1.03 | locus YGR078C, strain PAC10, stronger effect = lower value 1.04 | locus YGR135W, strain pre9, stronger effect = lower value 1.05 | locus YGR252W, strain gcn5, stronger effect = lower value 1.09 | locus YHR013C, strain ard1, stronger effect = lower value 1.02 | locus YHR027C, strain rpn1, stronger effect = lower value 1.03 | locus YHR030C, strain SLT2, stronger effect = lower value 1.01 | locus YHR079C, strain IRE1 (second series), stronger effect = lower value 1.03 | locus YHR079C, strain IRE1, stronger effect = lower value 0.99 | locus YHR094C, strain hxt1, stronger effect = lower value 1.02 | locus YHR129C, strain ARP1, stronger effect = lower value 1.04 | locus YHR142W, strain chs7, stronger effect = lower value 1.03 | locus YHR200W, strain rpn10, stronger effect = lower value 1.05 | locus YIL066C, strain RNR3, stronger effect = lower value 1.03 | locus YIL073C, strain SPO22, stronger effect = lower value 1.16 | locus YIL125W, strain kgd1, stronger effect = lower value 1.01 | locus YIR030C, strain dcg1, stronger effect = lower value 1.03 | locus YJL092W, strain hpr5, stronger effect = lower value 1.01 | locus YJL095W, strain BCK1 (second series), stronger effect = lower value 1.02 | locus YJL095W, strain BCK1, stronger effect = lower value 1.1 and 1.02 | locus YJL115W, strain asf1, stronger effect = lower value 1.01 | locus YJL129C, strain trk1, stronger effect = lower value 1.01 | locus YJL134W, strain LCB3, stronger effect = lower value 1.01 | locus YJL154C, strain vps35, stronger effect = lower value 1.02 | locus YJL164C, strain tpk1, stronger effect = lower value 1.02 | locus YJL166W, strain qcr8, stronger effect = lower value 1.02 | locus YJL168C, strain set2, stronger effect = lower value 1.02 | locus YJL187C, strain SWE1 (second series), stronger effect = lower value 1.05 | locus YJL187C, strain SWE1, stronger effect = lower value 1.01 | locus YJR043C, strain POL32, stronger effect = lower value 1.05 | locus YJR066W, strain TOR1, stronger effect = lower value 0.951
